# 12-LOX inh: Primary qHTS assay for inhibitors of human arachidonate 12S-lipoxygenase (ALOX12): Round 2; purified 12hLO, xylenol orange hydroperoxide absorbance; Polyunsaturated fatty acid lipoxygenase ALOX12 (Homo sapiens), P18054; hit rate 1.1% among 580,000; Potency, µM (top dose mostly 108 µM), without a hit: at the highest dose activity change, negative = inhibition, hits mostly inhibitors
# Target sequence (P18054 whole entry, looked up): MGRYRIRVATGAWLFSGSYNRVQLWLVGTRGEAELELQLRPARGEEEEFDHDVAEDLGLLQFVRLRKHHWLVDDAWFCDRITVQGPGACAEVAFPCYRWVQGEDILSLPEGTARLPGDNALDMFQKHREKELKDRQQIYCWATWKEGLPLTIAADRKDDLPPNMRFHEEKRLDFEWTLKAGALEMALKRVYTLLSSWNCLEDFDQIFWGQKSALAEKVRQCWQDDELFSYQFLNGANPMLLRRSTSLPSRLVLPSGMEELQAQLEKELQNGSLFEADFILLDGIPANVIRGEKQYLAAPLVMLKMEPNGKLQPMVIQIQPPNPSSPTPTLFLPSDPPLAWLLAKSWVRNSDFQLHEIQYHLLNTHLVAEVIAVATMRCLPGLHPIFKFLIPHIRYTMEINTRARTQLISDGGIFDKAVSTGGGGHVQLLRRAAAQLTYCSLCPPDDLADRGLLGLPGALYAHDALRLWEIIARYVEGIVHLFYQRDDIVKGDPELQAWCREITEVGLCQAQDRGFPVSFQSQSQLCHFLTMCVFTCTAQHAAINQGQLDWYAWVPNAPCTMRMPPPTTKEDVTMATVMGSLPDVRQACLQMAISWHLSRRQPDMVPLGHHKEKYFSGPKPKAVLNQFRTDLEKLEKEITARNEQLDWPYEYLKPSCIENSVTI
#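 Purified human 12hLO at 150 nM in 25 mM Hepes, 0.01% Triton X-100, pH 7.0, preincubated 15 min at room temperature with compound. Reaction started with 40 uM arachidonic acid, 30 min at room temperature. Hydroperoxide measured by Fe-xylenol orange, 573/405 nm absorbance ratio.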
# VP16 counter: VP16 counterscreen qHTS for inhibitors of ROR gamma transcriptional activity | Potency, µM (doses to about 53.6 µM), inactives show at the top dose activity, negative = inhibition, usual class: inhibitors | hit rate 3.5% among 310,000 | Drosophila S2 Gal4-VP16 UAS-luciferase, luminescence, 20 h | AID 2546, 2010;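 also: Gal4-VP16 expression switched on by copper sulfate through the metallothionein promoter; nearly all actives have a fitted effect of over 50% in size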
# TDP1 cell noCPT: qHTS for Inhibitors of human tyrosyl-DNA phosphodiesterase 1 (TDP1): qHTS in cells in absence of CPT | Potency, µM (doses to about 46.2 µM), without a hit: top-dose activity change, negative = growth inhibition, hits mostly inhibitors | DT40 Tdp1-/- hTDP1 cells, no CPT, ATP luminescence, 48 h | hit rate 15% among 420,000; also: nearly all actives have a fitted effect of over 55% in size
#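 Growth kinetics read by CellTiter-Glo luminescence after ≥48 hr at 37 °C. Cells: DT40 Tdp1-/- stably carrying human TDP1, 400 per well, compound exposure in the absence of CPT (DMSO vehicle).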
# RORgamma inh: qHTS for inhibitors of ROR gamma transcriptional activity. Potency, µM (series often up to 53.6 µM), for the others: at the top dose activity change, negative = inhibition, actives largely listed as inhibitors. hit rate 5.4% among 310,000. Drosophila S2 Gal4-RORgamma UAS-luciferase reporter, 20 h. AID 2551, 2010. Nuclear receptor ROR-gamma (Mus musculus), P51450; also: nearly all actives have a fitted effect of over 60% in size
#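 ROR gamma transcriptional activity was tracked as Gal4-UAS luciferase output in stably transfected Drosophila Schneider cells, with compound added 1 hr before 700 uM copper sulfate induction and a 20 hr ambient-temperature incubation.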
# ELG1 DNA repair: qHTS screen for small molecules that inhibit ELG1-dependent DNA repair in human embryonic kidney (HEK293T) cells expressing luciferase-tagged ELG1 | HEK293T ELG1-luciferase reporter, luminescence, 16 h; DNA damage induced by 5-fluorouridine | Potency, µM (titrated, usually from 46.1 µM), for the others: top-dose activity change, negative = inhibition, hits mostly inhibitors | hit rate 2.3% among 330,000 | AID 504467, 2011; also: nearly all actives have a fitted effect of over 55% in size
#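 Step one: seed 2,000 cells per well. Step two: pin-transfer compound or DMSO alongside 5-fluorouridine. Step three: incubate 16 hr, 37 °C, 5% CO2. Step four: add ONE-Glo, wait 30 min, read luminescence.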
# DT40 TDP1 CPT: qHTS for Inhibitors of human tyrosyl-DNA phosphodiesterase 1 (TDP1): qHTS in cells in presence of CPT; chicken DT40 Tdp1-/-;hTDP1 cells + 20 nM CPT, ATP luminescence, 48 h; Potency, µM (top dose mostly 46.2 µM), for inactives: top-dose activity change, negative = growth inhibition, usual class: inhibitors; hit rate 12% among 420,000; AID 686979, 2013; also: nearly all actives have a fitted effect of over 55% in size
#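 Chicken DT40 Tdp1-/- cells stably complemented with human TDP1 were seeded at 400 cells/well in medium containing 20 nM camptothecin, exposed to pin-transferred compounds, and grown at 37 °C for at least 48 hr. Viability was read as ATP luminescence.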
# The depositor's hits bear a star; ? = inconclusive; / = not tested or not shown; ! = not active in a repeat; [ ] = remark or other dose. The list is not random: actives were taken first. Their share in the collection is about 15%. Calls follow the shape of the dose curve; as a rule, active = well fitted curve in the direction sought with a large enough effect; inconclusive = small, poorly fitted or top-dose-only effect, or another doubt; inactive = no such curve, though single readings can be large; an effect the other way counts as inactive or inconclusive. % is scaled to controls: 0 for no effect and ±100 for the full control effect; potency is read from the fitted curve at half-maximal effect.
SMILES,12-LOX inh,VP16 counter,TDP1 cell noCPT,RORgamma inh,ELG1 DNA repair,DT40 TDP1 CPT
CCCCc1c(C)nc2ccc(C)cc2c1SCC(=O)O,-0.4%,/,/,/,/,/
CSc1ncc2[nH]c(C(O)c3ccccc3)nc2n1 (stereo not given),-3.3%,/,10.3µM*,/,/,9.2µM*
COc1cccc(Nc2ncc(-c3cccnc3)c3c2OCC3)c1,73.0%[176 µM],/,/,/,/,/
CCCc1nc(SCC(=O)Nc2cc(C)on2)c2c(=O)n(C)c(=O)n(C)c2n1,30.0%,4.3%,?,0.0%,-17.4%,?
Cn1cc(S(=O)(=O)N2CCc3ccccc32)cc1C(=O)NC(C)(C)C,?,5.01µM*,2.59µM*,-6.3%,?,3.26µM*
O=S(=O)(c1ccc(Cl)cc1)N1CCCC(c2nc(-c3ccc(F)cc3)no2)C1 (stereo not given),-28.1%,/,?,/,23.4%,14.6µM*
COc1cc2c(cc1OC)C(c1cccs1)N(C(=O)c1ccncc1)CC2 (stereo not given),3.3%,-2.2%,?,-28.9%,-6.1%,13µM*
CC(C)c1cc(C(=O)N2CCCC(CCC(=O)N3CCN(c4ccccn4)CC3)C2)no1 (stereo not given),18.9%,-4.7%,23.1µM*,1.2%,11.6µM*,23.1µM*
COCC(=O)N[C@H]1CCN(C(=O)COC)[C@H](C(=O)N[C@H](Cc2ccccc2)C(N)=O)C1,15.4%[176 µM],/,/,/,/,/
CC(C)n1c(N2CCN(C(=O)N3CCCCC3)CC2)nc2ccccc21,52.8%,-1.8%,?,-12.9%,-13.2%,13µM*
COC[C@@H]1CN(C(=O)c2ccc(OC)cc2OC)C[C@H]1C(N)=O,25.5%,/,/,/,/,/
O=C(CCC1CCCN(C(=O)CC2=CCCCC2)C1)N1CCN(c2ccccn2)CC1 (stereo not given),-10.8%,4.2%,16.4µM*,8.5%,?,?
COc1ccc(NC(=O)CSCC(=O)Nc2ccccc2N2CCCCC2)cc1,-26.8%,/,29.1µM*,/,-7.8%,?
O=C(NCC(c1ccc(Cl)cc1)N1CCCCC1)c1ccc(F)cc1 (stereo not given),?,/,13µM*,/,/,13µM*
Cn1c(=O)[nH]c(=O)c2c1nc(N1CCN(Cc3ccccc3F)CC1)n2CCc1ccccc1,-59.8%,/,/,/,/,/
Cc1nc(-c2ccc(C)c(N3CCN(C(=O)Nc4ccc(Br)cc4)CC3)c2)no1,-22.6%,/,20.6µM*,/,/,?
CCOC(=O)C1(CCCc2ccccc2)CCN(C(=O)c2cnn(CC)c2)CC1,9.0%,-2.0%,18.4µM*,-27.7%,6.0%,25.9µM*
CCOC(=O)c1cnc2ccc(OC)cc2c1Nc1cccc(C(C)=O)c1,-2.6%,/,20.6µM*,/,/,16.4µM*
C(=N\Nc1nc2ccccc2[nH]1)/C1CCCCC1,34.3%,?,?,11.2µM*,5.3%,18.4µM*
O=C(CCC1N=C2c3ccccc3N=C(SCc3cccc(Cl)c3)N2C1=O)NCCc1ccccc1 (stereo not given),-23.4%,/,?,/,/,?
CCCc1nnc(NC(=O)CCC(=O)N2CCCCCC2)s1,0.0%,5.2%,-1.6%,26.3%,0.0%,-7.4%
Cc1ccc2c(c1)N(C(=O)CCC(=O)N1CCN(c3cccc(C)c3C)CC1)CCO2,1.2%,-14.5%,18.4µM*,?,-23.0%,16.4µM*
COc1cc2c(cc1OC)/C(=C/c1ccc(Br)cc1)C(=O)OC2,?,-0.1%,18.4µM*,-22.7%,?,?
CCc1cc(C(=O)NNC(=O)CCl)sc1C,23.2%,17.3%,?,10µM*,-3.5%,14.6µM*
Cc1onc(-c2ccccc2)c1C(=O)N1CCCc2ccccc21,-27.9%,-1.1%,16.4µM*,13.8%,-10.4%,?
SMILES,12-LOX inh,VP16 counter,TDP1 cell noCPT,RORgamma inh,ELG1 DNA repair,DT40 TDP1 CPT
Nc1nc(-c2ccc3c(c2)CCC(=O)N3)cs1,-18.5%,17.9%,0.4%,7.5%,?,?
CC(C)Cn1c(-c2ccncc2)n[nH]c1=S,?,0.2%,4.3%,?,6.5%,-1.4%
Fc1ccc(/C=N/Nc2nc3ccccc3[nH]2)cc1F,-5.3%,?,?,7.94µM*,?,?
CN(Cc1ccccc1)C(=O)C[C@@H]1CCNC[C@@H]1Cc1cc(CN2CCCCC2)on1,4.7%[176 µM],/,/,/,/,/
CN(Cc1ccccc1)c1nc2c(c(=O)n(C)c(=O)n2C)n1CCSc1ncccn1,-1.2%,-7.7%,18.4µM*,17.9%,?,23.1µM*
CCOC(=O)C1=C(c2ccccc2)NC(=O)NC1c1ccc(O)c(Cl)c1 (stereo not given),-15.7%,0.8%,?,64.3%,?,?
CCOC(=O)c1c(NC(=O)COC(=O)CNC(=O)c2ccco2)sc(C)c1C,36.0%,2.7%,?,-0.9%,17.1%,5.8µM*
Cc1cccc(C)c1NC(=O)C(C)n1c(-c2ccc(=O)[nH]c2)nc2ccccc21 (stereo not given),-25.8%,/,-16.4%,/,/,-12.0%
Cc1nc(-c2ccc(CNC(=O)c3ccccn3)s2)cs1,-1.5%,/,/,/,/,/
Cc1ccccc1CC1(CO)CCCN(C(=O)c2ccc(F)cc2)C1 (stereo not given),-12.2%,5.7%,?,33.6%,0.0%,?
O=C(Nc1ccc(CC(=O)N2CCOCC2)cc1)c1ccc(Cl)cc1,21.3%,/,/,/,/,/
CNc1nc(N2CCCN(C)CC2)nc2cc(OC)c(OC)cc12,/,/,11.2µM*,/,/,14.1µM*
CCCCNC(=O)CC1N=C2c3ccccc3N=C(SCC(=O)Nc3ccccc3OC)N2C1=O (stereo not given),-21.2%,-6.9%,-9.7%,10.6%,-5.1%,-3.0%
Cc1ccc(S(=O)(=O)NC(=O)C2(C)CCN2C(=O)Cc2ccc(C(C)(C)C)cc2)cc1 (stereo not given),-4.2%,/,-10.9%,/,/,-7.2%
Cc1nc(SCC(=O)NCc2ccco2)[nH]c(=O)c1C,4.3%,1.1%,-20.2%,7.3%,4.6%,23.1µM*
CC(C)(C)C(=O)N1CCC(c2nnc(Cn3cncn3)n2C2CC2)CC1,0.2%,/,/,/,/,/

# High-throughput results deposited in PubChem BioAssay by National Center for Advancing Translational Sciences (NCATS).
